Assay [1] concerns Jurkat. In words: mean cell size (FSC-A) relative to DMSO control (fraction of control); higher = larger cells. The settings on record: 48 h. In outline: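 Jurkat cells seeded at 600 cells/µl were incubated 1 h, then exposed for 48h to the Enzo Screen-Well FDA Approved Drug Library v2.0 at 25µM in 0.9% (v/v) final DMSO. Drugs that cut counts below 20% of controls were diluted 10-fold and retested, down to 25nM. Cell count and mean cell size (forward scatter area) were read on an Accuri C6 flow cytometer, relative to solvent-only controls. Plates held 6-12 controls; values are means of 3 biological replicates.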

For assay [2], the system named is Jurkat. As to the kind of experiment: cell count relative to DMSO control (fraction of control); higher = more cells (less growth inhibition). The settings on record: 48 h.

Counter-ions that a name gives are not always drawn. ± gives the standard deviation.

`CN(C)CCC(c1ccc(Br)cc1)c1ccccn1` (stereo not drawn) [Brompheniramine Maleate] (concentration: 25 µM): the mean cell size with Jurkat [1] was 0.946 ± 0.034. The molecule also yielded a cell count in the assay on Jurkat [2] of 1 ± 0.14.
In the same order, the values of `Cc1cccc(C)c1NC(=O)C1CCCCN1C` (stereo not drawn) [Mepivacaine·HCl] (concentration: 25 µM) are 0.91 ± 0.035 and 1.31 ± 0.14.
The corresponding values for `NCCc1ccc(O)c(O)c1` [Dopamine·HCl] (concentration: 25 µM) are 0.951 ± 0.029 and 0.909 ± 0.097.
The corresponding values for `Nc1nc2c(ncn2COC(CO)CO)c(=O)[nH]1` [Ganciclovir] (concentration: 25 µM) are 1.022 ± 0.0079 and 0.51 ± 0.1.
In the case of `CC(C)NCC(O)c1ccc(NS(C)(=O)=O)cc1` (stereo not drawn) [Sotalol·HCl] (concentration: 25 µM), in the assay on Jurkat [1], the mean cell size was 0.893 ± 0.059. In the assay with Jurkat [2], the cell count was determined as 0.268 ± 0.17.
In the same order, the values of `CCCCC[C@H](O)/C=C/[C@H]1[C@H](O)CC(=O)[C@@H]1CCCCCCC(=O)O` [Alprostadil] (concentration: 25 µM) are 0.872 ± 0.0094 and 0.73 ± 0.12.
In the same order, the values of `CC(C)C[C@H](NC(=O)[C@@H](COC(C)(C)C)NC(=O)[C@H](Cc1ccc(O)cc1)NC(=O)[C@H](CO)NC(=O)[C@H](Cc1c[nH]c2ccccc12)NC(=O)[C@H](Cc1cnc[nH]1)NC(=O)[C@@H]1CCC(=O)N1)C(=O)N[C@@H](CCCNC(=N)N)C(=O)N1CCC[C@H]1C(=O)NNC(N)=O` [Goserelin Acetate] (concentration: 25 µM) are 0.953 ± 0.045 and 1.044 ± 0.003.
The corresponding values for `O=C1c2cccc3c2[C@H](CCC3)CN1[C@@H]1CN2CCC1CC2` [Palonosetron·HCl] (concentration: 25 µM) are 1.07 ± 0.033 and 0.721 ± 0.022.
With `CCN(CC)C(=S)SSC(=S)N(CC)CC` [Disulfiram] (concentration: 25 µM), the mean cell size in the assay with Jurkat [1] turned out to be 0.959 ± 0.051. In addition, the cell count with Jurkat [2] came out at 0.559 ± 0.15.
In the same order, the values of `C[C@@H]1C[C@H]2[C@@H]3CCC4=CC(=O)C=C[C@]4(C)[C@@]3(Cl)[C@@H](O)C[C@]2(C)[C@@]1(OC(=O)c1ccco1)C(=O)CCl` [Mometasone Furoate] (concentration: 25 µM) are 0.915 ± 0.037 and 0.47 ± 0.17.
The corresponding values for `NC(=O)c1cnccn1` [Pyrazinamide] (concentration: 25 µM) are 1 ± 0.031 and 0.808 ± 0.066.
In the same order, the values of `COC(=O)C1=C(C)NC(C)=C(C(=O)OCCN(C)Cc2ccccc2)C1c1cccc([N+](=O)[O-])c1` (stereo not drawn) [Nicardipine·HCl] (concentration: 25 µM) are 1.01 ± 0.071 and 0.568 ± 0.034.
Molecule `C#C[C@]1(O)CC[C@H]2[C@@H]3CCC4=CC(=O)CC[C@@H]4[C@H]3C(=C)C[C@@]21CC` [Etonogestrel] (concentration: 25 µM) registered a mean cell size with Jurkat [1] of 0.997 ± 0.025. Moreover, the cell count in the assay on Jurkat [2] turned out to be 0.557 ± 0.013.
Turning to `CN(C)CC(c1ccc(O)cc1)C1(O)CCCCC1` (stereo not drawn) [Desvenlafaxine Succinate Hydrate] (concentration: 25 µM), the mean cell size in the assay on Jurkat [1] stood at 0.993 ± 0.027. Moreover, the cell count with Jurkat [2] amounted to 0.64 ± 0.09.
In the same order, the values of `OC(CCN1CCCCC1)(c1ccccc1)C1CCCCC1` (stereo not drawn) [Trihexyphenidyl·HCl] (concentration: 25 µM) are 1.04 ± 0.031 and 1.05 ± 0.066.
The corresponding values for `CNS(=O)(=O)Cc1ccc2[nH]cc(CCN(C)C)c2c1` [Sumatriptan Succinate] (concentration: 25 µM) are 0.955 ± 0.031 and 0.738 ± 0.1.
The corresponding values for `CCCc1nc(C)c2c(=O)nc(-c3cc(S(=O)(=O)N4CCN(CC)CC4)ccc3OCC)[nH]n12` [Vardenafil] (concentration: 25 µM) are 0.966 ± 0.021 and 0.646 ± 0.099.
Molecule `CNC(=O)c1cc(Oc2ccc(NC(=O)Nc3ccc(Cl)c(C(F)(F)F)c3)cc2)ccn1` [Sorafenib Tosylate] (concentration: 2.5 µM) yielded a mean cell size in the assay with Jurkat [1] of 0.919 ± 0.022. This molecule gave a cell count with Jurkat [2] of 0.999 ± 0.032.
Molecule `Oc1ccc(C2CNCCc3c2cc(O)c(O)c3Cl)cc1` (stereo not drawn) [Fenoldopam Mesylate] (concentration: 25 µM) yielded a mean cell size in the assay on Jurkat [1] of 0.886 ± 0.059. In the assay with Jurkat [2], this molecule registered a cell count of 0.272 ± 0.13.
The corresponding values for `CC1=C(/C=C/C(C)=C\C=C\C(C)=C\C(=O)O)C(C)(C)CCC1` [Alitretinoin] (concentration: 25 µM) are 0.927 ± 0.025 and 0.555 ± 0.18.
In the same order, the values of `Cc1ccc(/C(=C\CN2CCCC2)c2cccc(/C=C/C(=O)O)n2)cc1` [Acrivastine] (concentration: 5 µM) are 1.06 ± 0.052 and 0.976 ± 0.12.
The corresponding values for `C1N2CN3CN1CN(C2)C3` [Methenamine Hippurate] (concentration: 25 µM) are 1.03 ± 0.063 and 0.89 ± 0.1.
For the molecule `Cc1cccc(CN2CCN(C(c3ccccc3)c3ccc(Cl)cc3)CC2)c1` (stereo not drawn) [Meclizine Dihydrochloride] (concentration: 25 µM), the mean cell size with Jurkat [1] is 0.965 ± 0.024. The molecule also displayed a cell count with Jurkat [2] of 0.703 ± 0.088.
The corresponding values for `CCC(=O)OCC(=O)[C@@]1(OC(=O)CC)[C@@H](C)C[C@H]2[C@@H]3CCC4=CC(=O)C=C[C@]4(C)[C@@]3(Cl)[C@@H](O)C[C@@]21C` [Beclomethasone Dipropionate] (concentration: 25 µM) are 0.913 ± 0.049 and 0.774 ± 0.07.

For the origin of these results see the supplement of paper PMC4709259.
